Vaccinia Venus: qHTS for Stage-Specific Inhibitors of Vaccinia Orthopoxvirus: Venus Reporter Primary qHTS; AID 720580, 2013; Potency, µM (highest dose often 36.5 µM), without a hit: at the top dose activity change, negative = inhibition, most hits filed as inhibitors; Vaccinia virus Venus reporter expression, fluorescence; 330,000 compounds, 0.46% hits; calls by dose curve; tested in A549 cells; further: potency means the concentration at half of the fitted maximal effect; nearly all actives have a fitted effect of over 30% in size
LASV entry inh: qHTS for Inhibitors of binding or entry into cells for Lassa Virus. Lassa virus pseudotype entry inhibition, cell reporter. Potency, µM (top dose mostly 37.9 µM), for inactives: at the highest dose activity change, negative = inhibition, hits mostly inhibitors. 300,000 compounds, 1.2% hits. AID 540256, 2011; calls by dose curve; tested in HEK293 cells; further: potency means the concentration at half of the fitted maximal effect; nearly all actives have a fitted effect of over 50% in size
Marburg entry inh: qHTS for inhibitors of binding or entry into cells for Marburg Virus; Marburg virus pseudotyped entry inhibition, cell reporter; Potency, µM (top dose mostly 37.8 µM), for the others: top-dose activity change, negative = inhibition, hits mostly inhibitors; 300,000 compounds, 1.8% hits; calls by dose curve; tested in HEK293 cells; further: potency means the concentration at half of the fitted maximal effect
HCMV antiviral: qHTS Assay for inhibitors of the human cytomegalovirus (HCMV). 410,000 compounds, 4.5% hits. activity change, negative = inhibition, % at 57.5 µM. HFF cells, HCMV-luciferase reporter, 72 h; active compounds read low. AID 1259415, 2018; in the data active means activity change below about -60%; inconclusive means no clear call, values can overlap the other calls; inactive means above about -39%
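Luciferase read-out from HCMV-luciferase-infected HFFs (MOI 1 PFU/cell) 72 h post infection at 37C; compounds added after 16 h cell attachment; activity normalized between buffer-only basal and Salinomycin (10uM) inhibitor controls.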
VACV mCherry inh: qHTS for Stage-Specific Inhibitors of Vaccinia Orthopoxvirus: mCherry Reporter Primary qHTS; 310,000 compounds, 0.63% hits; Vaccinia virus mCherry reporter infection, fluorescence; Potency, µM (series often up to 36.5 µM), for inactives: at the top dose activity change, negative = inhibition, hits mostly inhibitors; calls by dose curve; tested in A549 cells; further: potency means the concentration at half of the fitted maximal effect; nearly all actives have a fitted effect of over 35% in size
HCV inhibitor: qHTS Assay for Inhibitors of Hepatitis C Virus (HCV); AID 651820, 2012; Potency, µM (series often up to 41.8 µM), for inactives: at the top dose activity change, negative = inhibition, hits mostly inhibitors; Huh7.5.1 HCVcc-Cre infection, luciferase reporter, 44 h; 340,000 compounds, 3.4% hits; active means well fitted inhibition curve with a large enough effect; inconclusive means small, poorly fitted or top-dose-only effect, or another doubt; inactive means no such curve, though single readings can be large or run the other way; further: potency means the concentration at half of the fitted maximal effect
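Infectious HCVcc-Cre (~0.5 moi) was added to cells just after compound, with cells seeded 4 h earlier at 1,000 per well. Luciferase activity after 44 h culture reported infection; substrate was incubated 15 min at room temperature before reading.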
* marks the source's active call; other numbers are inactive results; i = inactive; u = inconclusive; x = not tested or not shown; [ ] = another dose, or the depositor's remark. Most compounds without a hit are left out; they make up all but 7.8% or so of the library. On the % scale 0 is the no-effect control and ±100 the full control effect.

SMILES	Vaccinia Venus	LASV entry inh	Marburg entry inh	HCMV antiviral	VACV mCherry inh	HCV inhibitor
CCN(CC)C1CCN(C(=O)c2ccc(OC3CCN(CCc4ccccc4)CC3)cc2)C1 (stereo not drawn)	x	x	x	-14	x	7.1µM*
O=C(Nc1ccc(F)cc1F)NC1CCN(Cc2c(F)cccc2Cl)CC1	-10%	u	u	-68*	-5%	-1%
CN(C)S(=O)(=O)c1cccc(NC(=O)CSc2nc3ccccc3[nH]2)c1	-15%	u	u	-61*	-11%	u
CCOc1cc(CNCCCN2CCOCC2)cc(Br)c1OCC(=O)Nc1cccc(C(F)(F)F)c1	x	x	-10%	-18	x	u
CCOc1ccc(CNC(=O)c2ccc(Sc3ccc(Cl)cc3)c(NC(C)=O)c2)cc1	u	u	u	-18	u	-29%
COc1ccc2c(-c3ccccc3)cc(SC(C)C(N)=O)nc2c1 (stereo not drawn)	-21%	-18%	u	u	-22%	11µM*
CCC(C)Nc1nc(-c2cccc(OC)c2O)nc2ccccc12 (stereo not drawn)	u	u	u	55	u	2.5µM*
COc1ccc(N2CCC[C@@H]2/C=C/C(=O)OCc2ccccc2)cc1	x	x	x	7	x	x
COc1ccc(NC(=S)NC(NC(=O)c2ccccc2Cl)C(Cl)(Cl)Cl)c([N+](=O)[O-])c1 (stereo not drawn)	-22%	-23%	u	u	-10%	u
O=C(Nc1ccc2oc(-c3cccnc3)nc2c1)c1ccc([N+](=O)[O-])o1	-6%	u	u	-12	-12%	2.5µM*
COc1ccccc1-c1ccnc(-n2ncc(C(=O)NC(C)(C)CO)c2C2CC2)n1	-16%	x	x	x	-3%	x
Cc1ccc(CNC(=O)c2ccc(COc3ccccc3)cc2)cc1	-14%	u	-4%	-63*	i	4%
Cc1cccc2nc(CNC(=O)CN3Cc4cc(Cl)ccc4OC(C)C3)cn12 (stereo not drawn)	0%	x	x	x	-11%	x
CCOC(=O)NCc1ccccc1	-16%	x	x	x	i	2.8µM*
O=C(Nc1ccccc1SCC1CSc2nc3ccccc3c(=O)n21)c1ccccc1 (stereo not drawn)	-7%	u	u	-70*	x	1%
CC(=O)N1CCSc2ccc(S(=O)(=O)NCCc3cccc(C)c3)cc21	-24%	-29%[46.1 µM]	u	u	i	u
O=C(NCCc1csc(-c2cccc(F)c2)n1)c1ccco1	-5%	-6%[46.1 µM]	x	u	-10%	10µM*
CC(C)Cc1ccc(CN2CCCC(NC(=O)c3cnc4ccccn4c3=O)C2)cc1 (stereo not drawn)	-9%	u	-18%[46.1 µM]	-23	0%	-11%
CC(=O)Nc1ccc(NS(=O)(=O)c2ccc3[nH]c4c(c3c2)CCCCC4)cc1	7.9µM*	4%[46.1 µM]	x	5	u	x
COc1ccc(C2=CC(c3c(C)nn(-c4ccccc4)c3Cl)n3nnnc3N2)cc1OC (stereo not drawn)	u	u	u	u	x	11µM*
COc1ccccc1C(=O)Nc1ccc(S(=O)(=O)N2CCCC2)cc1	x	-3%	2%	-9	x	-4%
COc1ccc(-c2cc3c(c4c2ccn4C)C2CCC3C2)cc1OC (stereo not drawn)	-12%	x	u	-60*	15%	x
O=C(c1ccc(-c2cccc([N+](=O)[O-])c2)o1)N1CCN(c2ccc([N+](=O)[O-])cc2)CC1	-2%	-30%	u	-61*	-7%	u
CN(C)CCCN(C(=O)/C=C/c1cccs1)c1nc2c(F)cccc2s1	10µM*	u	u	u	10µM*	u
CCCCc1oc2ccc(NS(C)(=O)=O)cc2c1C(=O)c1ccc(OCCCN(CCCC)CCCC)cc1	x	x	x	-82*	x	x
SMILES	Vaccinia Venus	LASV entry inh	Marburg entry inh	HCMV antiviral	VACV mCherry inh	HCV inhibitor
Cc1ccccc1/C=C/C1=NCCN1	-16%	u	11µM*	-32	-1%	-25%
Cc1cccc(NC(=O)Nc2ccc([N+](=O)[O-])cc2)n1	x	x	x	-62*	x	-11%
O=C(N/N=C/c1cccnc1)c1cccc(Br)c1	x	x	x	11	x	18%
O=S(Cc1ccc(Br)cc1)Cc1nnc(SCc2ccc(Cl)cc2)n1-c1ccccc1 (stereo not drawn)	u	13µM*	u	-66*	i	6.3µM*
CCN1CCN(Cc2ccc(NC(=O)c3ccc(C)c(NC(=O)c4cccc(-c5cn[nH]c(=O)c5)c4)c3)cc2C(F)(F)F)CC1	7.1µM*	x	x	x	u	u
CCC(Cc1ccccc1)NC(=O)CN1C(=O)CSc2ncccc21 (stereo not drawn)	-2%	x	x	-24	i	13µM*
CCCn1c(SCC(=O)Nc2cc(Cl)ccc2Cl)n[nH]c1=O	19%	u	u	13	i	-26%
COCC1CCCN(Cc2ccc3c(c2)CN(C(=O)c2sc(C)nc2C)CCO3)C1 (stereo not drawn)	9%	x	x	x	0%	x
CCc1cc(N2CCOCC2)cc2c1[nH]c1ccccc12	x	2%	-3%	5	x	7.1µM*
Cc1ccc(-n2c(C)cc(C3=NNC(=NC4CC4)SC3)c2C)cc1C	x	x	x	-99*	x	-29%
COC(=O)c1ccccc1NC(=O)CSc1nc2nc(C)cc(C)n2n1	-5%	13%[46.1 µM]	-4%[46.1 µM]	-1	1%	x
O=C(O)c1cccc(NS(=O)(=O)c2ccc(S(=O)(=O)N3CCOCC3)cc2)c1	x	x	x	-76*	x	10%
CCC[C@H]1[C@@H](NS(=O)(=O)c2ccc([N+](=O)[O-])cc2[N+](=O)[O-])CC[C@@]23CCCN2C(=O)CCC[C@@H]13	x	x	x	-21	x	x
CSc1nn(CC(=O)Nc2cc(C)ccc2C)c(N)c1S(=O)(=O)c1ccccc1	-15%	u	x	u	-6%	x
CCCOc1ccc(NC(=O)CC2C(=O)N(c3cccc(C)c3)C(=O)N2CCc2ccncc2)cc1 (stereo not drawn)	-5%	-3%[46.1 µM]	x	-7	-1%	x
Cn1c(=O)c2c(nc(CN3CCN(c4ccccc4)CC3)n2CCCc2ccccc2)n(C)c1=O	-9%	12%	26%	43	-12%	18%
O=C(Nc1ccccc1)Nc1cc([N+](=O)[O-])ccc1F	-8%	u	-18%	u	-15%	0%
CCCCOc1cc(C[C@@H]2CNC(=O)N2)ccc1OC	x	x	9%	x	x	x
CCCCCn1ccc(=N)cc1	u	-29%	-29%	-73*	x	6.3µM*
CCC1=C(OC(=O)N(CC)CC)N2C(=O)OC(=NCc3ccccc3)[C@]2(C)[C@H]2C1=CC[C@H]1C(=O)N(c3ccccc3)C(=O)[C@H]12	-3%	x	x	-27	i	-25%
CC(=O)/C(C#N)=C1\NC(=O)C(Cc2ccc(C)c(Cl)c2)S1 (stereo not drawn)	56%[7.34 µM]	u	u	-92*	-2%[7.34 µM]	3%
O=C(CBr)N1CCc2ccccc2C(c2ccccc2)C1 (stereo not drawn)	4%[7.34 µM]	6%	18%[46.1 µM]	19	i[7.34 µM]	13%
